Laboratory results as given in PubChem BioAssay (Tox21).
A number with no mark means an inactive call. Results filed as inconclusive are left out. Where a call stands in place of a potency, no number is given. The source made the active and inactive calls. Unless noted, the call rests on the fitted dose curve; in most records, active means well fitted curve in the direction sought with a large enough effect in the repeat runs; inconclusive means weak or mixed curves; inactive means no such curve, though single readings can be large; an effect the other way counts as inactive or inconclusive.

Tests used:
[1] = biological target: Estrogen receptor (Homo sapiens) (UniProt P03372); test: qHTS assay to identify small molecule agonists of the estrogen receptor alpha (ER-alpha) signaling pathway in the presence of an antagonist (AID 1259383; calls by dose curve; further: top concentration of the series differs between compounds; nearly all actives have a fitted effect of over 15% in size)
Estrogen receptor (Homo sapiens), sequence (P03372 whole entry, looked up): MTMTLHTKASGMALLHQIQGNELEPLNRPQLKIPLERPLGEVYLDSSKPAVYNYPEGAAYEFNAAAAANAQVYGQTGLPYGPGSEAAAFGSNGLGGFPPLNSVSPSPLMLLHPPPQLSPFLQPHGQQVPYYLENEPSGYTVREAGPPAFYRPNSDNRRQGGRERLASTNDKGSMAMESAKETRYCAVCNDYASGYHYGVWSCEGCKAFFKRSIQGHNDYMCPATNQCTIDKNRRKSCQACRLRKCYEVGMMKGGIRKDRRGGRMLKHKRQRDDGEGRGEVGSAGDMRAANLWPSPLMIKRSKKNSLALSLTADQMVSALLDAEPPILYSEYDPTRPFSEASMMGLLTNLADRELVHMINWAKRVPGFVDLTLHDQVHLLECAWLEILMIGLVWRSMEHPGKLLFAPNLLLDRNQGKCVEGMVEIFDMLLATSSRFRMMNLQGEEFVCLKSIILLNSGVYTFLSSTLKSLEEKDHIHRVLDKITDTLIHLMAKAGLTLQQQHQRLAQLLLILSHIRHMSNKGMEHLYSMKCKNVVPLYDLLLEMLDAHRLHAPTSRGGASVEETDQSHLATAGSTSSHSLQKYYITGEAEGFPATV
In short: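 ER-alpha agonism measured under antagonist challenge: 10.0nM ICI-182,780 (final) plus compound, 15 concentrations, 22hr, VM7Luc4E2 ERE-luciferase cells. Read by luminescence.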

[2] = qHTS assay to identify small molecule agonists or antagonists of the thyroid stimulating hormone receptor (TSHR) signaling pathway - wild type cell line counter screen (AID 1259384; calls by dose curve)
In short: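 Counter screen in untransfected Hek293: compounds (15-point titration, triplicate) plus phosphodiesterase inhibitor Ro20-1724 added after 18 h plating; 30 min RT. Intracellular cAMP via competitive d2/cryptate immunoassay, 1 h incubation.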

[3] = biological target: Thyrotropin receptor (Homo sapiens) (UniProt P16473); test: qHTS assay to identify small molecule antagonists of the thyroid stimulating hormone receptor (TSHR) signaling pathway (AID 1259385; calls by dose curve; further: nearly all actives have a fitted effect of over 20% in size)
Thyrotropin receptor (Homo sapiens), sequence (P16473 whole entry, looked up): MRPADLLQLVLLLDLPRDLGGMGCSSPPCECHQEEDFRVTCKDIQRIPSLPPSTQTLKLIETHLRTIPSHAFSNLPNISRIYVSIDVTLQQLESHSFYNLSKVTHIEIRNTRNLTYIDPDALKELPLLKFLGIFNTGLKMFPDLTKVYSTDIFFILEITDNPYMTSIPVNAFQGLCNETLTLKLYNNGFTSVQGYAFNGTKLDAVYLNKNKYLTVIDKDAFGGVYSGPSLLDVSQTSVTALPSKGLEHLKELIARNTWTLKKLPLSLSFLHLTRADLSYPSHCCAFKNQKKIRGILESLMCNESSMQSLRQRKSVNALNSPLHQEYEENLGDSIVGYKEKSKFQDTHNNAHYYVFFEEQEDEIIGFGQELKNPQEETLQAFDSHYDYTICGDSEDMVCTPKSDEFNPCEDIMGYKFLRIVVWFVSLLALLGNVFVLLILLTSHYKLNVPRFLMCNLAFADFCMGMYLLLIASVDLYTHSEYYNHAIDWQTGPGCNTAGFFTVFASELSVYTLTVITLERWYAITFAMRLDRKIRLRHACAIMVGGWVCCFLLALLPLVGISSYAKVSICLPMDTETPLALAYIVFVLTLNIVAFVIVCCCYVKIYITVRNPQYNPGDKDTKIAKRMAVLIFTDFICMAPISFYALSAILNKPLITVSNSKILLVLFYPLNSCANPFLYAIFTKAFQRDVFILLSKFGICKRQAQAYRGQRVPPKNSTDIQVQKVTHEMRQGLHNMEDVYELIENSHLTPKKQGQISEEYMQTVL
In short: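 Antagonist mode: compound-treated TSHR-expressing HEK293 cells were stimulated with 1.5 ng/mL TSH (final) in presence of Ro20-1724 for 30 min at RT. HTRF cAMP detection after 1 h; each compound tested at 15 concentrations, triplicate.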

[4] = qHTS assay to identify small molecule agonists of the estrogen receptor alpha (ER-alpha) signaling pathway in the presence of an antagonist - cell viability counter screen (AID 1259386);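 further: series mostly up to about 92 µM; cells exposed to compounds for 22 h at 37 °C before the viability read; nearly all actives have a fitted effect of over 30% in size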
In short: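 Steps: 5-day stripped-FBS culture; seed and incubate 24hr; add ICI-182,780 (10.0nM final); pin 15-point compound titration; incubate 22hr at 37C; add CellTiter-Fluor at 21hr; read fluorescence.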

[5] = biological target: Progesterone receptor (Homo sapiens) (UniProt P06401); test: qHTS assay to identify small molecule agonists of the progesterone receptor (PR) signaling pathway (AID 1346784; calls by dose curve; further: nearly all actives have a fitted effect of over 30% in size; further: potency means the concentration at half of the fitted maximal effect)
Progesterone receptor (Homo sapiens), sequence (P06401 whole entry, looked up): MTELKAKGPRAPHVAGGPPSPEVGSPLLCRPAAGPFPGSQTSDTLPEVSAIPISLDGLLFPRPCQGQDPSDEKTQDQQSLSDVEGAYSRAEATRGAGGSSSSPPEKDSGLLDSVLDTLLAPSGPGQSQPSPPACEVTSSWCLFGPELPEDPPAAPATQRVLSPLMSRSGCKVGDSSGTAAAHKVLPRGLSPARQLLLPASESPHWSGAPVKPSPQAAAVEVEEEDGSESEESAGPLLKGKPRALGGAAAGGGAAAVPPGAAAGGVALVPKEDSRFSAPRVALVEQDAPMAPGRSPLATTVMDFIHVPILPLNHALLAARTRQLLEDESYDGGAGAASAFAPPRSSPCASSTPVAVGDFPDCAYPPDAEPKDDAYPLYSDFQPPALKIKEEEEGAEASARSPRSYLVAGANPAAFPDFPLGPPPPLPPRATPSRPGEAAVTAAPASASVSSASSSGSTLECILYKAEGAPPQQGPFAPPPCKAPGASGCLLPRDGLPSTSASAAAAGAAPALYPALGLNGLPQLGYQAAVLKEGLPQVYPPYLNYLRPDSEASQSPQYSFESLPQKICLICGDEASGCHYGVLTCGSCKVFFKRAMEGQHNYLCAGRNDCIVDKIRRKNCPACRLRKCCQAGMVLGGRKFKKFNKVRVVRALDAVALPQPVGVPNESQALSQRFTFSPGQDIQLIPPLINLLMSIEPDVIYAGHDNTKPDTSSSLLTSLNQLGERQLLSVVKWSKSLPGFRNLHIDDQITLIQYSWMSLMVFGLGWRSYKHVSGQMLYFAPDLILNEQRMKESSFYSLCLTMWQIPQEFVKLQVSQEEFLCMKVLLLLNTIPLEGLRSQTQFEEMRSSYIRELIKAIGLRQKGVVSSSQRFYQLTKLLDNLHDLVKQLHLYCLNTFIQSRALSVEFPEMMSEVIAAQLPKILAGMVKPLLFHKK
In short: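 Reporter assay, GripTite PR-UAS-bla HEK 293T cells: 16 hr exposure to DMSO-dissolved compounds at 37C, 5% CO2, in steroid-depleted (2% charcoal-stripped FBS) medium; beta-lactamase measured by FRET fluorescence.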

[6] = biological target: Progesterone receptor (Homo sapiens) (UniProt P06401); test: qHTS assay to identify small molecule antagonists of the progesterone receptor (PR) signaling pathway (AID 1346795; active means well fitted inhibition curve with a large enough effect in the signal ratio in the repeat runs, not every such curve was filed as active; the % refers to the signal ratio)
In short: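 Stimulus R5020 at 1 nM final; cells HEK293T PR-UAS-bla; medium with 2% charcoal-stripped FBS; compound exposure 16 hr at 37C, 5% CO2; detection by FRET beta-lactamase substrate, 2 hr, room temperature.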

[7] = qHTS assay to identify small molecule antagonists of the progesterone receptor (PR) signaling pathway - cell viability counter screen (AID 1346798); further: series mostly up to about 92 µM; nearly all actives have a fitted effect of over 50% in size
In short: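 In the same plates used for the beta-lactamase readout, cell viability of compound- and R5020-treated PR-UAS-bla HEK293T cells (16 hr, 37C) was assessed by CellTiter-Glo luminescence.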

[8] = qHTS assay to identify small molecule agonists of the progesterone receptor (PR) signaling pathway - cell viability counter screen (AID 1346799; calls by dose curve; further: nearly all actives have a fitted effect of over 45% in size)
In short: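 Multiplexed viability read: CellTiter-Glo luminescence, 30 min RT, following LiveBLAzer FRET measurement on PR-UAS-bla HEK293T cells exposed to compounds 16 hr.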

[9] = qHTS assay to identify small molecule antagonists of the TGF-beta/Smad signaling pathway - cell viability counter screen (AID 1346824); further: nearly all actives have a fitted effect of over 50% in size
In short: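 Cytotoxicity counter-screen run in the same wells as the beta-lactamase Smad reporter read: CellTiter-Glo luminescence after 30 min at room temperature. HEK 293T SBE-bla cells had 5 hr compound exposure at 37 C with TGF-beta1 (0.25 ng/mL stock).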

[10] = qHTS assay to identify small molecule agonists of the TGF-beta/Smad signaling pathway - cell viability counter screen (AID 1346829); further: top concentration of the series differs between compounds; nearly all actives have a fitted effect of over 45% in size
In short: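 Same-well cytotoxicity: CellTiter-Glo added after the 2 hr room-temperature beta-lactamase substrate step, luminescence measured 30 min later; cells had 5 hr of compound at 37 C.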

[11] = qHTS assay to identify small molecule agonists of the TGF-beta/Smad signaling pathway (AID 1346859; active means well fitted activation curve with a large enough effect in the signal ratio in the repeat runs, not every such curve was filed as active; the % refers to the signal ratio; further: series mostly up to about 77 µM)
In short: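 Screening used HEK 293T SBE-bla cells at 4,000/well. Test agents: 5 hr, 37 C. Detection: FRET substrate, 2 hr RT, then excitation 405 nm with emissions at 460 and 530 nm.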

[12] = biological target: Thyrotropin-releasing hormone receptor (Homo sapiens) (UniProt P34981); test: qHTS assay to identify small molecule antagonists of the thyrotropin-releasing hormone receptor (TRHR) signaling pathway (AID 1346877; active means well fitted inhibition curve with a large enough effect in the repeat runs, not every such curve was filed as active; further: series mostly up to about 51 µM)
Thyrotropin-releasing hormone receptor (Homo sapiens), sequence (P34981 whole entry, looked up): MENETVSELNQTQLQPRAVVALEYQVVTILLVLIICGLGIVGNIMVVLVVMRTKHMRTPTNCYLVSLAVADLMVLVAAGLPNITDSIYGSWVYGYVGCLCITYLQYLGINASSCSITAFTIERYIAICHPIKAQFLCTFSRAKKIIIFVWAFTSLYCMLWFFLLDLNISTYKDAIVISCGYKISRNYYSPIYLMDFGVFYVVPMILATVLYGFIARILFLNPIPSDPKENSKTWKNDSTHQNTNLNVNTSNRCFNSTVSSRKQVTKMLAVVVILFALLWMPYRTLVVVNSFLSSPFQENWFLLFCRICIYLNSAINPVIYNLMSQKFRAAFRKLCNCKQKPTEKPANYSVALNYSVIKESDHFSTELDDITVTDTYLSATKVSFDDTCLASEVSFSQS
In short: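 Human TRHR in HEK293 cells; inhibition of the intracellular calcium rise triggered by 1 nM TRH was followed by fluorescence over 3 min. Compounds were run at 15 concentrations, three replicates each.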

[13] = biological target: Thyrotropin-releasing hormone receptor (Homo sapiens) (UniProt P34981); test: qHTS assay to identify small molecule agonists of the thyrotropin-releasing hormone receptor (TRHR) signaling pathway (AID 1346891; calls by dose curve; further: series mostly up to about 58 µM)
In short: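 Readout was intracellular calcium fluorescence in TRHR-Hek293 cells. Cells were incubated 18 h, dye-loaded 2 h at 37 °C, and treated with compound in agonist mode.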

[14] = Human pregnane X receptor (PXR) small molecule agonists, qHTS cell viability counter screen (AID 1346977); further: nearly all actives have a fitted effect of over 50% in size
In short: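 In each well, the PXR reporter HepG2 line was checked for viability: CellTiter-Fluor reagent added 23hr post-dosing, fluorescence read after 1hr incubation at 37C.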

[15] = Caspase-3/7 induction in HepG2 cells by small molecules, qHTS assay (AID 1346978); further: nearly all actives have a fitted effect of over 15% in size
In short: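 Caspase-3/7 induction was measured by Caspase-Glo 3/7 luminescence (30 min, room temperature) after a 17 hr compound exposure of wild-type HepG2 cells seeded at 2,000 per well and pre-incubated 5 hr.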

[16] = Caspase-3/7 induction in CHO-K1 cells by small molecules, qHTS assay (AID 1346980); further: nearly all actives have a fitted effect of over 15% in size
In short: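 Luminescent Caspase-Glo 3/7 read (30min, room temperature) quantified apoptosis induction. Cells were wild-type CHO-K1, treated with compound for 17hr at 37 C and 5% CO2.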

[17] = Caspase-3/7 induction in HepG2 cells by small molecules, qHTS cell viability counter screen (AID 1346981); further: series mostly up to about 92 µM; nearly all actives have a fitted effect of over 30% in size
In short: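 The parent HepG2 line is plated at 2,000 cells per well and rested 5 hr before compound pinning from DMSO stocks. Following a 16-hr treatment at 37 C, a fluorogenic live-cell substrate (CellTiter-Fluor) reports viability after 1 hr.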

[18] = biological target: Nuclear receptor subfamily 1 group I member 2 (Homo sapiens) (UniProt O75469); test: Human pregnane X receptor (PXR) small molecule agonists, qHTS assay (AID 1346982); further: nearly all actives have a fitted effect of over 35% in size; further: potency means the concentration at half of the fitted maximal effect
Nuclear receptor subfamily 1 group I member 2 (Homo sapiens), sequence (O75469 whole entry, looked up): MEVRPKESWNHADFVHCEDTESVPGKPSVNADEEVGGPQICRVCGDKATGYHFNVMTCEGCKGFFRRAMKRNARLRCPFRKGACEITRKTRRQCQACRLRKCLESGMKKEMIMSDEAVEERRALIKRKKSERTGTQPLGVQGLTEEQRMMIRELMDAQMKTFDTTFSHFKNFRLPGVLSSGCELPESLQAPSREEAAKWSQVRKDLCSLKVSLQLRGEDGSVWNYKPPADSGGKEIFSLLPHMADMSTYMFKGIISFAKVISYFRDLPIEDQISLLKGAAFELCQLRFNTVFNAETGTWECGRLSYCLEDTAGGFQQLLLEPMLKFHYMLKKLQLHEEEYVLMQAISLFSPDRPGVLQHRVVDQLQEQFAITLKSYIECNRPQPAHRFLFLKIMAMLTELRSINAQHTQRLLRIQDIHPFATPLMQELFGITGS
In short: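 After plating in 5% charcoal-stripped FBS and a 5 hr rest, PXR-Luc HepG2 cells received compounds in DMSO. Following 24 hr at 37 C, ONE-Glo was added and light output read.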

[19] = Caspase-3/7 induction in CHO-K1 cells by small molecules, qHTS cell viability counter screen (AID 1346979); further: nearly all actives have a fitted effect of over 35% in size
In short: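 Following a 5hr settling period, CHO-K1 cells at 1,500 per well received DMSO-dissolved compounds. Cell viability was quantified 16hr later by CellTiter-Fluor fluorescence, measured after 1hr with reagent at 37C.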

[20] = biological target: Nuclear receptor subfamily 1 group I member 2 (Rattus norvegicus) (UniProt Q9R1A7); test: Rat pregnane X receptor (rPXR) activation by small molecules, qHTS assay (AID 1346983); settings: rPXR luciferase reporter cells, One-Glo luminescence, 24 h; max activation: stronger effect = higher value; further: nearly all actives have a fitted effect of over 20% in size
Nuclear receptor subfamily 1 group I member 2 (Rattus norvegicus), sequence (Q9R1A7 whole entry, looked up): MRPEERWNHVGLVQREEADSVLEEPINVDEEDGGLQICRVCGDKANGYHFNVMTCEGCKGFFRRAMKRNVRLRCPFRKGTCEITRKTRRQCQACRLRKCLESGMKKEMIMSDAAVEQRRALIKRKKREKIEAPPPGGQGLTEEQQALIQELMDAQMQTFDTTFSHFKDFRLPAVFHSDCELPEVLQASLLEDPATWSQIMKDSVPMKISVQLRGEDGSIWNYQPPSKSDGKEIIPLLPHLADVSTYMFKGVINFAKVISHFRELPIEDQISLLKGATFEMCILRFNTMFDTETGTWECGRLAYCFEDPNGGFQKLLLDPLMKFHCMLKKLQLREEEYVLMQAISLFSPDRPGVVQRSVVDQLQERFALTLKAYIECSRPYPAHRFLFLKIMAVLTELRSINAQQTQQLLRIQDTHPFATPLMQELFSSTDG
In short: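 Luminescent readout (One-Glo luciferase, 30 min room temperature) followed 24 hr compound treatment at 37 C of rPXR cells plated 2,000 per well and preincubated 5hr; qHTS format with compounds delivered in DMSO.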

SMILES | outcome [1] | outcome [2] | outcome [3] | Potency [4] | Potency [5] | Potency [6] | Potency [7] | Potency [8] | outcome [9] | outcome [10] | outcome [11] | outcome [12] | outcome [13] | Potency [14] | outcome [15] | outcome [16] | Potency [17] | Potency [18] | Potency [19] | max activation [20]
CC(C)C(=O)c1ccccc1 | inactive | inactive | inactive | inactive | inactive | inactive | inactive | inactive | inactive | inactive | inactive | inactive | inactive | inactive | inactive | inactive | inactive | inactive |  | 
C=CC(C)(O)CC/C=C(\C)CC (configuration not stated) | inactive | inactive | inactive | inactive | inactive | inactive | inactive | inactive | inactive | inactive | inactive | inactive | inactive | inactive | inactive |  | inactive |  | inactive | 
CC1=CC[C@H](CC=O)C1(C)C | inactive | inactive | inactive | inactive | inactive | inactive | inactive | inactive | inactive | inactive | inactive | inactive | inactive | inactive | inactive | inactive | inactive | 48.6 µM (active) |  | 
CCCCCCCCCCCCC | inactive | inactive | inactive | inactive | inactive | inactive | inactive | inactive | inactive | inactive | inactive | inactive | inactive | inactive | inactive | inactive | inactive | inactive | inactive | 
O=S(=O)(O)CCO | inactive | inactive | inactive | inactive | 49.2 µM (active) | inactive | inactive | inactive | inactive | inactive | inactive | inactive | inactive | inactive | inactive | inactive |  | inactive |  | 
CC1CCC(C(C)(C)S)C(=O)C1 (configuration not stated) | inactive | inactive | inactive | inactive | inactive | inactive | inactive | inactive | inactive | inactive | inactive | inactive | inactive | inactive | inactive | inactive |  | 61.1 µM (active) | inactive | 
F[Si-2](F)(F)(F)(F)F | inactive | inactive | inactive | inactive | inactive | inactive | inactive | inactive | inactive | inactive | inactive | inactive | inactive | inactive | inactive | inactive | inactive |  | inactive | -2.73%
CCCCCC(=O)OCC | inactive | inactive | inactive | inactive | inactive | inactive | inactive | inactive | inactive | inactive | inactive | inactive | inactive | inactive | inactive | inactive | inactive | inactive |  | 
CCOC(=O)CCCCCCCCC(=O)OCC | inactive | inactive | inactive | inactive | inactive | inactive | inactive | inactive | inactive | inactive | inactive | inactive | inactive | inactive | inactive |  | inactive | inactive | inactive | 
CC(C)CCCC(C)CC=O (configuration not stated) | inactive | inactive | inactive | inactive | inactive | inactive | inactive | inactive | inactive | inactive | inactive | inactive |  | inactive | inactive | inactive |  | inactive |  | 
CC(=O)N1CCN(c2ccc(O)cc2)CC1 | inactive | inactive | inactive | inactive | inactive | inactive | inactive | inactive | inactive | inactive | inactive | inactive | inactive | inactive | inactive | inactive |  | inactive | inactive | 
COc1cccc2sc(N)nc12 | inactive | inactive | inactive | inactive | 43.5 µM (active) | inactive | inactive | inactive | inactive | inactive | inactive | inactive | inactive | inactive | inactive |  | inactive |  | inactive | 
CCCOC(=O)CCCCC(=O)OCCC | inactive | inactive | inactive | inactive | inactive | inactive | inactive | inactive | inactive | inactive | inactive | inactive | inactive | inactive | inactive | inactive | inactive | inactive | inactive | 
COc1ccc(NS(=O)(=O)c2ccc(N)cc2)nn1 | inactive | inactive | inactive | inactive | inactive | inactive | inactive | inactive | inactive | inactive | inactive | inactive | inactive | inactive | inactive | inactive | inactive |  | inactive | 
Nc1cc(Cl)cc(S(=O)(=O)O)c1O | inactive | inactive | inactive | inactive | inactive | inactive | inactive | inactive | inactive | inactive | inactive | inactive | inactive | inactive | inactive | inactive | inactive | inactive | inactive | 
C=CCOCC(CO)(COCC=C)COCC=C | inactive | inactive | inactive | inactive | inactive | inactive | inactive | inactive | inactive | inactive | inactive | inactive | inactive | inactive | inactive | inactive | inactive |  | inactive | 
